Shown are actives, neighbours in structure and some others; about 5.9% of the full set was active somewhere.
Rtt109 Vps75: blocks Candida albicans Rtt109/Vps75 acetyltransferase activity | Q5AAJ8 | purified Rtt109/Vps75, ThioGlo CoA-SH fluorescence, 4 h | inhibition, % at 34.9 µM | hit rate 0.16% among 330,000 | AID 540336;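 active = inhibition of at least 50% in every replicate; inconclusive = best replicate reaches 50% inhibition but some replicates fall short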
PRMT1 FP inh: inhibitors of human PRMT1; inhibition, % at 2.79 µM; recombinant PRMT1, activity-based probe fluorescence polarization; hit rate 1.3% among 370,000; AID 652257; Q99873;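 active = inhibition above about 21% made by adding two undisclosed values, limit read from the data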
LANA-H2B inh: blocks KSHV LANA binding to histone H2A/H2B | hit rate 0.6% among 320,000 | inhibition, % (test concentration not listed) | cell-free LANA-H2A/H2B peptide, fluorescence polarization | AID 2629; in the data active = inhibition mostly above about 10%, no sharp cut-off; inactive = mostly below about 6.7%
Target sequence (Q9QR71 whole entry, looked up): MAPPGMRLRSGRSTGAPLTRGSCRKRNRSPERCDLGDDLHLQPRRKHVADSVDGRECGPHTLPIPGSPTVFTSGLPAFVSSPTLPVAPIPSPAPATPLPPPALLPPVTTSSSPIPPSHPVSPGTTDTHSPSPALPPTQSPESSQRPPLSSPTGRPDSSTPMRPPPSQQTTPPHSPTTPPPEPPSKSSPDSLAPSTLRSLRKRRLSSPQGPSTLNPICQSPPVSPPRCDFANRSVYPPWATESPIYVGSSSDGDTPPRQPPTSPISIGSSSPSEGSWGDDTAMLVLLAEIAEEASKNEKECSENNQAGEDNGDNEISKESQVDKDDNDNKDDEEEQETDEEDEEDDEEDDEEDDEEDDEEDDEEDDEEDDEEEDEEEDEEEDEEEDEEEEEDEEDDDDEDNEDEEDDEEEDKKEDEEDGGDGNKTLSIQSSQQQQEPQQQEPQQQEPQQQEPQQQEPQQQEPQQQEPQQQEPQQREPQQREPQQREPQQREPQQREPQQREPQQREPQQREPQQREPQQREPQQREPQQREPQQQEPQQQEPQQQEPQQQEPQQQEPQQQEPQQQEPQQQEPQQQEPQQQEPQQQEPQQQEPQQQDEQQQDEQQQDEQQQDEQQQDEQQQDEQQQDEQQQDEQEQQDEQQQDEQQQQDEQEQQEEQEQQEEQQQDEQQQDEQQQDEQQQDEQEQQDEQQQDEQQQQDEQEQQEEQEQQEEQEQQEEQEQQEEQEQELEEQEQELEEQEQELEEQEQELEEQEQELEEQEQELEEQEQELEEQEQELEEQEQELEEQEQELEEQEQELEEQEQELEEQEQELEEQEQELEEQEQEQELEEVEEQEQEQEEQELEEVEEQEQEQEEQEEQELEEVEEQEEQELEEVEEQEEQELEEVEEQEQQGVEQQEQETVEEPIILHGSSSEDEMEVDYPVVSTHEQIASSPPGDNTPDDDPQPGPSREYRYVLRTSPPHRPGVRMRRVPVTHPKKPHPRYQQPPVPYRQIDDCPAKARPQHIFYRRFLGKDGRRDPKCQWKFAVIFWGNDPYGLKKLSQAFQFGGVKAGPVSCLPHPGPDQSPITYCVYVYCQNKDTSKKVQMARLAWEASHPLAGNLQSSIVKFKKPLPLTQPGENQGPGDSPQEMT
ALR inh: blocks human ALR sulfhydryl oxidase activity | purified ALR, DTT oxidation, H2O2 HRP-luminol luminescence | inhibition, % (concentration not given with the values) | hit rate 3.8% among 290,000 | AID 485317;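 active = mean replicate inhibition above about 79%, with every replicate also reaching it, limit read from the data; inconclusive = only one of the two criteria met; inactive = mean below limit and not every replicate reaching it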
rCAG binder: molecules binding r(CAG) RNA repeats; r(CAG) RNA repeat, TO-PRO-1 dye displacement fluorescence; inhibition, % at 3 µM; hit rate 1.3% among 370,000;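 active = inhibition above the plate cutoff, the mean of all test compounds on that plate plus 3 SD, cut at about 35% in these data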;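 also: 0% = DMSO alone and 100% = 100 µM mitoxantrone as full dye displacement; higher means more dye released from RNA so lower well fluorescence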
ABHD5-PLIN5 inh: inhibitors of human ABHD5-perilipin-5 interaction; Split G. princeps luciferase complementation, luminescence, 4 h; inhibition, % at 4 µM; hit rate 0.78% among 360,000; AID 602281;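 active = inhibition above the mean inhibition across every tested compound plus 3 SD, cut at about 22% in these data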;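 also: 0% = DMSO only wells and the 100% control is not disclosed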
Numbers without * were called inactive; ? = inconclusive; / = no result given.

SMILES	Rtt109 Vps75	PRMT1 FP inh	LANA-H2B inh	ALR inh	rCAG binder	ABHD5-PLIN5 inh
N/C(=N\C(=O)OCc1ccccc1)N(CC#CC1=CCCCC1)CC1CC1	/	4	/	/	2	/
Cc1c(/C=C2\NC(=O)NC2=O)c2ccccc2n1C	0	1	2	98*	2	2
O=S1(=O)c2ccc(Br)cc2OC[C@@H](Cc2ccccc2)N1Cc1cn(Cc2ccc(F)cc2)nn1	/	-1	/	/	1	/
CC(C)C[C@H]1CN([C@@H](CC(C)C)CN2CCCC2CN2C(=S)NC[C@@H]2Cc2ccccc2)C(=S)N1CC1CCCCC1 (stereo not given in full)	/	-2	/	/	3	-4
Cc1ccc(NC(=O)c2cccc(N3C(=O)C4C5C=CC(C5)C4C3=O)c2)cc1C (stereo not given)	1	4	-10	-18	-1	2
CC(/C=C1\N=C(SCc2ccccc2Cl)SC1=O)=C\c1ccccc1	5	4	1	99*	8	0
Cc1ccc(Cc2nnc(SCC(=O)Nc3ccccc3)n(N)c2=O)cc1	11	7	3	98*	1	9
COCC(=O)N1C[C@H]2CON(C)[C@H]2C[C@H]1c1cccc(-c2ccccc2)c1	/	3	/	/	2	2
N#CCC(=O)Nc1ccc(C(=O)OCC(=O)NC(=O)NCc2ccco2)cc1	-1	5	4	98*	26	6
CC(C)NCC(O)Cn1c2c(c3ccccc31)CCc1c-2cnn1-c1ccccc1 (stereo not given)	-4	2	1	89*	23	19
CCOc1ccc(N(C)S(=O)(=O)c2ccc(-c3ccc(=O)[nH]n3)s2)cc1	14	-4	15*	-7	9	6
CCN(CCCNC(=O)c1c(C)cc(=O)oc1C)c1ccccc1	7	0	4	99*	-4	1
COc1ccccc1OCC(=O)Nc1cc(C(F)(F)F)ccc1-n1cncn1	-15	-6	-1	-2	-3	5
Nc1cc([N+](=O)[O-])ccc1Nc1ccccc1	17	1	-3	99*	4	2
COc1ccc(-c2csc3nc(-c4cccnc4)nc(Cl)c23)cc1OC	4	7	2	98*	6	3
CN(C)c1ccc(NC(=O)CN2CCC(N3CCCCC3)CC2)cc1	-8	-3	0	99*	-2	8
O=C(Nc1ccc(Cl)cc1)OC[C@@H]1CSCCS(=O)(=O)N1	/	2	/	/	1	/
Cc1cc(C(=O)Nc2nc3c(s2)CCCC3)no1	0	-1	-5	96*	1	0
C=CCn1c(Cc2cccs2)nnc1SCC(=O)Nc1ccc(OCc2ccccc2)cc1	/	0	/	/	3	/
O=C(NC(=S)NNC(=O)c1cccs1)c1ccco1	2	-1	0	97*	1	3
Fc1ccc(-c2ncc3ccccn23)cc1	-1	-1	0	/	-2	1
CC(C)c1nnc(NC(=O)CCc2ccccc2)s1	-1	-2	-1	-9	-7	10
COc1ccc(/C=C/S(=O)(=O)NCc2ccccc2)c(CNC(=O)OC(C)(C)C)c1	/	-1	/	/	5	/
Nc1ccn([C@@H]2O[C@H](C(=O)N[C@H](Cc3ccccc3)C(=O)NCC(=O)N3CCOCC3)[C@@H](O)[C@H]2O)c(=O)n1	/	-4	/	/	3	/
Cn1c(SCc2cccc([N+](=O)[O-])c2)nc2c(c1=O)SCC2	0	9	0	99*	3	5
SMILES	Rtt109 Vps75	PRMT1 FP inh	LANA-H2B inh	ALR inh	rCAG binder	ABHD5-PLIN5 inh
CCCOc1ccc(CSC2=NCCN2)cc1[N+](=O)[O-]	1	0	-1	99*	0	-5
O=C(NC12CC3CC(CC(C3)C1)C2)c1ccc(=O)oc1	-2	-1	-2	/	-1	2
CC(C)C[C@@H]1COc2cc(F)ccc2S(=O)(=O)N1	/	4	/	/	2	/
O=c1c2cc(N3CCOCC3)ccc2[nH]c(=S)n1Cc1ccc(Cl)cc1	6	1	3	-5	7	-6
Cc1cccc(Cn2c(NC3CCCC3)nc3c2c(=O)[nH]c(=O)n3C)c1	/	-1	/	/	1	11
CCOc1ccc(CSC(=N)N)cc1[N+](=O)[O-]	27	1	-1	98*	0	3
